Assay outcomes as filed in PubChem.
POLI inh = qHTS for Inhibitors of Polymerase Iota; DNA polymerase iota (Homo sapiens), Q9UNA4; Pol iota fluorescent replication assay, 10 min; Potency, µM (series often up to 115 µM), inactives show at the highest dose activity, negative = inhibition, usual class: inhibitors; 390,000 compounds, 1% hits; AID 588590, 2011; also: potency is read from the fitted curve at half-maximal effect
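Pol iota at 10 nM preincubated 15 min with compounds at room temperature; reaction started with fluorescent substrate, 50 nM final. Fluorescence read kinetically at 0 and 10 min; buffer-only wells as negative control.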
POLK inh = qHTS for Inhibitors of Polymerase Kappa; DNA polymerase kappa (Homo sapiens), Q9UBT6; purified Pol kappa, fluorescent DNA synthesis assay, 10 min; Potency, µM (titrated, usually from 107 µM), without a hit: at the top dose activity, negative = inhibition, usual class: inhibitors; 400,000 compounds, 0.53% hits; AID 588579, 2011; also: potency is read from the fitted curve at half-maximal effect; % is scaled to controls: 0 for no effect and ±100 for the full control effect
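Kinetic fluorescence screen: compound preincubated 15 min RT with 10 nM enzyme; 50 nM substrate (final) initiates; reads at 0/10 min.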
L3MBTL1 block = qHTS Assay for the Inhibitors of L3MBTL1. Lethal(3)malignant brain tumor-like protein 1 (Homo sapiens), Q9Y468. AID 485360, 2010. Potency, µM (top dose mostly 57.1 µM), for the others: at the top dose activity, negative = inhibition, most hits filed as inhibitors. 230,000 compounds, 0.66% hits. AlphaScreen L3MBTL1–H3K9me1 peptide binding; also: potency is read from the fitted curve at half-maximal effect; % is scaled to controls: 0 for no effect and ±100 for the full control effect; nearly all actives have a fitted effect of over 60% in size
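L3MBTL1 50 nM + b-AHA-H3(1-15)K9me1 75 nM, 30 min RT; compound added, 30 min RT; streptavidin donor/Ni-chelate acceptor beads 10 ug/mL each final, 30 min RT dark; AlphaScreen read.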
POLB inh = qHTS Assay for Inhibitors of DNA Polymerase Beta; Potency, µM (doses to about 114 µM), for inactives: top-dose activity change, negative = inhibition, hits mostly inhibitors; Pol beta primer extension/strand displacement, fluorescence kinetic; 340,000 compounds, 1.3% hits; also: potency is read from the fitted curve at half-maximal effect; % is scaled to controls: 0 for no effect and ±100 for the full control effect
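Kinetic readout of DNA synthesis with strand displacement by Pol beta. Compound and 10 nM enzyme sit 15 min at room temperature; 50 nM substrate starts the reaction, read immediately and at 10 min.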
Pol eta inh-1 = qHTS for Inhibitors of Polymerase Eta; DNA polymerase eta (Homo sapiens), Q9Y253; recombinant Pol eta, fluorescent DNA replication assay; Potency, µM (highest dose often 114 µM), for the others: at the top dose activity change, negative = inhibition, actives largely listed as inhibitors; 390,000 compounds, 1.2% hits; also: potency is read from the fitted curve at half-maximal effect; % is scaled to controls: 0 for no effect and ±100 for the full control effect
Target sequence (Q9Y253 whole entry, looked up): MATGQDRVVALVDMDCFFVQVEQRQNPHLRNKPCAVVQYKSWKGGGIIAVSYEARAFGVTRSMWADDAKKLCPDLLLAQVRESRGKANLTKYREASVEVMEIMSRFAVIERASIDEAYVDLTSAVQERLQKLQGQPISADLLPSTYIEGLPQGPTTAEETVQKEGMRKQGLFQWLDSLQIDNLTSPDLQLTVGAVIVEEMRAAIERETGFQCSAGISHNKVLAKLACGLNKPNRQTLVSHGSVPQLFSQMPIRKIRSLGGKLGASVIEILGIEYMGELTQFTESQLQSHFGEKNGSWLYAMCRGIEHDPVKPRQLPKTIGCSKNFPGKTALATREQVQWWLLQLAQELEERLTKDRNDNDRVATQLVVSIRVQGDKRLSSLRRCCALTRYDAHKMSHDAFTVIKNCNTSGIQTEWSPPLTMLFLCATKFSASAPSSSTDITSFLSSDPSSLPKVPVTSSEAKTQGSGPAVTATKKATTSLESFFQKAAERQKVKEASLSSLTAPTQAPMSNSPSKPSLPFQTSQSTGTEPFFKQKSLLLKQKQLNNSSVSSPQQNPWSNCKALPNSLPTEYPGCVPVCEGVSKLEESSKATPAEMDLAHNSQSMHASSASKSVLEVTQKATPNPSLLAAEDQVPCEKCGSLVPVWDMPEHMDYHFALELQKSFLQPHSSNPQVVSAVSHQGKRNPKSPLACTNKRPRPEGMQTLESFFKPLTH
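Pol eta at 10 nM preincubated with compounds 15 min at room temperature; reaction started with fluorescent substrate (50 nM final) and read kinetically at 0 and 10 min.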
GALK confirm = Confirmation Assay for Inhibitors of Human Galactokinase (GALK); Potency, µM (highest dose often 115 µM), without a hit: at the top dose activity, negative = inhibition, hits mostly inhibitors; purified GALK, Kinase-Glo ATP depletion luminescence; AID 2015, 2009; 150 compounds, 70% hits; shares compounds with Pol eta inh-1
GALK redox cs = Confirmatory Assay for Inhibitors of Human Galactokinase (GALK): Phenol-HRP redox assay counterscreen; 150 compounds, 40% hits; AID 2035, 2009; Phenol red-HRP H2O2 redox cycling, absorbance 600 nm; shares compounds with Pol eta inh-1; Potency, µM (doses to about 115 µM), without a hit: at the highest dose activity change, negative = H2O2 signal, actives largely listed as inhibitors
HEK293 tox = Secondary Assay for Inhibitors of Human Galactokinase (GALK): HEK-293 Cell Viability Assay; Potency, µM (series often up to 46.1 µM), without a hit: at the highest dose activity change, negative = cytotoxicity, most hits filed as inhibitors; AID 2547, 2010; 170 compounds, 10% hits; HEK-293 viability, ATP luminescence (CellTiter-Glo), 24/48 h; shares compounds with Pol eta inh-1; also: potency is read from the fitted curve at half-maximal effect; % is scaled to controls: 0 for no effect and ±100 for the full control effect
Pol eta inh-2 = qHTS for Inhibitors of Polymerase Eta: Confirmatory Assay for Cherry-picked Compounds | shares compounds with Pol eta inh-1 | Pol eta primer extension, TAMRA/BHQ fluorescence, 10 min | Potency, µM, usual class: inhibitors | 2,600 compounds, 64% hits | AID 720502, 2013; also: potency is read from the fitted curve at half-maximal effect
The depositor's hits bear a star; ? = inconclusive; / = no result shown; [ ] = remark or other dose. An excerpt weighted towards active compounds, which were near 2.4% of everything screened. Calls follow the shape of the dose curve; as a rule, active = well fitted curve in the direction sought with a large enough effect; inconclusive = small, poorly fitted or top-dose-only effect, or another doubt; inactive = no such curve, though single readings can be large; an effect the other way counts as inactive or inconclusive.

SMILES	POLI inh	POLK inh	L3MBTL1 block	POLB inh	Pol eta inh-1	Pol eta inh-2	others
O=C(CNC(=O)c1cccs1)N/N=C/c1ccco1	-3%	5%	/	-2%	-8%	/
CCCCn1c(Nc2ccccc2)nc2ccccc21	5%	-6%	/	15%	4%	/
COCCCn1c(=O)/c(=C\c2ccccc2OC(C)C)s/c1=C(/C#N)C(=O)Nc1ccc(C(=O)O)cc1	?	-28%	-9%	1%	?	43*
CCOc1ccc(Nc2oc(/C=C/c3ccc(OC)c(OC)c3)nc2C#N)cc1	8%	-2%	/	32%	-16%	/
CCc1cccc(C)c1NC(=O)CN1CCCN(Cc2ccccc2Cl)S1(=O)=O	14%	-7%	/	39%	-10%	/
Cc1sc(NC(=O)Cc2ccc3c(c2)OCO3)nc1-c1ccc2c(c1)CCN2C(=O)c1cccc(F)c1	19%	-3%	-4%	3%	0%	/
CCOc1ccc(CCNC(=O)C2CC(C)=CCC2C(=O)O)cc1OCC (configuration not stated)	?	-26%	/	25µM*	28µM*	54*
O=C(COC(=O)c1ccccc1Nc1cccc(C(F)(F)F)c1)NCc1ccco1	?	?	?	40µM*	20µM*	67*
CCOc1ccc(C(c2c(O)cc(C)n(Cc3ccco3)c2=O)N2CCCCC2)cc1 (configuration not stated)	11%	-5%[60.1 µM]	/	-1%	-6%	/
CC1(C)CC(=O)C2=C(C1)NC(Nc1nc3ccccc3o1)=NC21CCCCC1	17%	9%	2%	10%	-6%	/	HEK293 tox=-10%
Cc1cc(NC2=CC(=O)C(=O)c3ccccc32)no1	?	-12%	/	/	22µM*	?
c1ccc(Nc2nc(NCc3ccco3)nc3nccnc23)cc1	-14%	8%	/	/	/	/
O=c1cc(-c2cc(O)c(O)c(O)c2)oc2cc(O)cc(O)c12	/	0.4µM*	/	/	/	/	GALK confirm=42µM*;GALK redox cs=-1%;HEK293 tox=-2%
Cc1snc(S(=O)(=O)/C(C#N)=N/Nc2ccc(C(F)(F)F)cc2)c1C#N	0%	1%	/	0%	0%	/	GALK confirm=38µM*;GALK redox cs=3%;HEK293 tox=6%
CC(=O)c1ccc(S(=O)(=O)Nc2ccc(-c3ccc4nnc(C)n4n3)cc2)cc1	-86%	?	/	28µM*	20µM*	?
O=C(COC(=O)c1cncc(Br)c1)Nc1nnc(-c2ccccc2)o1	?	?	/	/	40µM*	60*
Nc1ccc(Br)c2cccnc12	?	2%	-20%	20%	?	?
O=C(NNC(=O)c1ccccc1C(=O)O)c1cc2ccccc2o1	?	-8%	/	1%	0%	/	GALK confirm=33µM*;GALK redox cs=0%;HEK293 tox=2%
